Inconclusive results are not listed. Active and inactive are the calls of the source. Calls follow the shape of the dose curve; as a rule, active = well fitted activation curve with a large enough effect in the main read-out, with a control signal flat; inconclusive = small, poorly fitted or top-dose-only effect, or effect the other way, or a change in a side signal; inactive = no such curve, though single readings can be large or run the other way.

Our source for the max response and Potency values is PubChem BioAssay AID939 (National Center for Advancing Translational Sciences (NCATS), 2007).

The nature of experiment [1]: Confirmation Concentration-Response Assay for Agonists of the Thyroid Stimulating Hormone Receptor. As to activation: % of control where 0% means no effect. The note with it: HEK293 TSHR-CNG cells, membrane potential dye, cAMP; measured here: parental HEK293 counter-screen max. The method in brief: (§1)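 HEK 293 cells stably expressing TSHR and a cAMP-gated CNG channel; membrane potential dye with 100 uM RO 20-1724, compound added 30 min before fluorescence read (590 nm emission). Parental CNG-only HEK 293 cells served as counter-line.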

Experiment [2] has as its target Thyrotropin receptor (Homo sapiens) (UniProt P16473). The description is as above. To be noted: HEK293 TSHR-CNG cells, membrane potential dye, cAMP; series mostly up to 25.6 µM. The method in brief: as §1
Potency is read from the fitted curve at half-maximal effect.

Thyrotropin receptor (Homo sapiens), sequence (P16473 whole entry, looked up): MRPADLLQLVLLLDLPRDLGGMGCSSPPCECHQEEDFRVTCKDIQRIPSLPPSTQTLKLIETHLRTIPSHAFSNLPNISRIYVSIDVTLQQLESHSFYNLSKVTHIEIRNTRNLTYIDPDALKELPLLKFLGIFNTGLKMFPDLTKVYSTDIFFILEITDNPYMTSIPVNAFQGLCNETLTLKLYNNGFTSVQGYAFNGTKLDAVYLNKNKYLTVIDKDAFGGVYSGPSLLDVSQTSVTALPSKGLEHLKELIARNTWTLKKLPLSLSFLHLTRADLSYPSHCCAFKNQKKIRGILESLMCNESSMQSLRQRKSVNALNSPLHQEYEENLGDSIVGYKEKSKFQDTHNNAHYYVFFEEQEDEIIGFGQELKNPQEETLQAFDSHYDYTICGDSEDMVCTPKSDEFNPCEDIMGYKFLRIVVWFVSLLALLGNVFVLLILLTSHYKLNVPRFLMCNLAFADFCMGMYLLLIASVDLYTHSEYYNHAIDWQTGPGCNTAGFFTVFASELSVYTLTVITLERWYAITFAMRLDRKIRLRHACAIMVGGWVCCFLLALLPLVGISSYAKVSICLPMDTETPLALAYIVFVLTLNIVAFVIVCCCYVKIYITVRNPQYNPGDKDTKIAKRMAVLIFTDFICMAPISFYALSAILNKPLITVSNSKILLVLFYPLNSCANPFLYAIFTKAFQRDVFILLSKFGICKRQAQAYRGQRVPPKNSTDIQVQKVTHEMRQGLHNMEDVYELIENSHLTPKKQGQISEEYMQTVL

Take `Cc1nn(-c2ccccc2)c(N2CCCC2)c1/C=N/n1cnc2scc(-c3ccccc3)c2c1=O`: the max response in experiment [1] turned out to be 16.6%. For the same compound, in experiment [2], the Potency is 1.58 µM (active).

For `COC(=O)C1=C(C)OC(N)=C(C#N)C1C1CCCCC1` (stereo unspecified), in experiment [1], the max response worked out at 16.5%. For the compound `COc1ccc(C(=O)N(Cc2ccco2)Cc2cccs2)c(O)c1`, in experiment [1], the max response is -7.34%. The Potency in experiment [2] is 1 µM (active). On to `Cc1onc(-c2ccccc2Cl)c1C(=O)Nc1ccc(-n2nncc2-c2ccco2)cc1`, for which, in experiment [1], the max response was -3.47%. For the compound `CCC(C)(C)n1nnnc1CN(Cc1ccco1)Cc1cc2cc3c(cc2[nH]c1=O)OCO3`, in experiment [1], the max response is -12.1%. The Potency result in experiment [2] was “inactive”.

For the compound `Oc1ccccc1Cn1c(-c2ccccc2O)nc2ccccc21`, the max response in experiment [1] was -14.6%. In addition, the Potency in experiment [2] was 12.6 µM (active). With `CC(=O)Nc1ccc(S(=O)(=O)N(C)c2ccccc2)cc1`, in experiment [1], the max response was determined as 4.53%. Besides, the Potency result in experiment [2] was “inactive”.

With `COCCNC(=O)C(c1ccccc1)N(Cc1cccs1)C(=O)Cn1nnc2ccccc21` (stereo unspecified), the max response in experiment [1] was determined as 6.98%. Moreover, the Potency result in experiment [2] was “inactive”. For the compound `O=C(C1COc2ccccc2O1)N1CCCC1` (stereo unspecified), the max response in experiment [1] was -1.94%.

In the case of `c1ccc(-n2cnc3cc(NCc4ccncc4)ccc32)cc1`, the max response in experiment [1] came out at 1.12%. Besides, the Potency result in experiment [2] was “inactive”.

Turning to `O=S1(=O)N=C(Oc2ccccc2)c2ccccc21`, in experiment [1], the max response is -6.77%. Besides, the Potency result in experiment [2] was “inactive”.

Consider `Cn1c(=O)[nH]c(=O)c2c1nc(N1CCCCCC1)n2CCCSc1nc2ccccc2o1`, for which the max response in experiment [1] was found to be 12.7%. In experiment [2], the Potency entry is “inactive”. For the compound `CC1(C)c2ccccc2N2CCC(=O)NC21/C=C/c1ccco1` (stereo unspecified), the max response in experiment [1] is 13.4%. The Potency in experiment [2] is 6.31 µM (active).

As to `CCS(=O)(=O)N1CCN(C(C)CCc2ccccc2)CC1` (stereo unspecified), in experiment [1], the max response is -2.55%. `Cc1ccc2nc(SCC(=O)O)nc(C)c2c1`: the max response in experiment [1] was 13%. Further, the Potency result in experiment [2] was “inactive”. In the case of `CCSCCOC(=O)C1=C(C)N(C)C(=O)NC1c1cc(OC)ccc1OC` (stereo unspecified), the max response in experiment [1] came to 7.65%. Also, the Potency result in experiment [2] was “inactive”. `Cc1ccc(C)c(Cn2c(C(C)O)nc3ccccc32)c1` (stereo unspecified): in experiment [1], the max response was -2.8%. In addition, the Potency in experiment [2] was 3.98 µM (active). Taken in the same sequence, the figures for `Cc1oc(-c2cccc(Cl)c2)nc1CN1CCCC(C(=O)NC(C)c2ccc3c(c2)OCCO3)C1` (stereo unspecified) were 8.77% and “inactive”. Regarding `Nc1cc(CN2C(=O)c3ccccc3C2=O)cc(Cl)c1O`, the max response in experiment [1] was 4.5%. Besides, in experiment [2], the Potency entry is “inactive”. On to `Cc1ccc(-n2nc(-c3ccc(N)cc3)cc2N)cc1`, for which the max response in experiment [1] was -8.96%. Moreover, the Potency result in experiment [2] was “inactive”. Consider `NC(=O)c1nsc(C(=O)N(CC(=O)NCc2ccc3c(c2)OCO3)C2CCCCC2)c1N`, for which the max response in experiment [1] worked out at 8.82%. The Potency in experiment [2] was 1.26 µM (active).

For the compound `COc1cc2c(N3CCOCC3)cc(O)c(CC(=O)Nc3ccccc3)c2cc1OC`, in experiment [1], the max response was -10.7%. Further, the Potency result in experiment [2] was “inactive”.

Take `CCOc1ccc(N(C(C)C(=O)Nc2ccc(OC)cc2)S(C)(=O)=O)cc1` (stereo unspecified): the max response in experiment [1] is -4.4%. In addition, the Potency result in experiment [2] is “inactive”. Regarding `O=C(COC(=O)C1c2ccccc2Oc2ccccc21)Nc1ccc2c(c1)OCO2`, in experiment [1], the max response was found to be 8.54%. Also, the Potency in experiment [2] is 12.6 µM (active). Consider `Cn1cccc1Cc1nnc(SCC(N)=O)n1CCc1ccccc1`, for which the max response in experiment [1] was found to be 3.14%. Also, in experiment [2], the Potency result was “inactive”. With `O=C1C=C(NCc2ccccc2)C2(CCCCC2)O1`, the max response in experiment [1] was determined as 16.9%. The Potency result in experiment [2] was “inactive”. Consider `COc1cc(OC)cc(-c2nnc(SCC(=O)N(C(C)C)C(C)C)o2)c1`, for which the max response in experiment [1] came to 16.6%. Also, the Potency in experiment [2] is 12.6 µM (active). Regarding `CCOc1ccc(N(CC(=O)NC(C)(C)C)S(=O)(=O)c2c(C)noc2C)cc1`, the max response in experiment [1] amounted to 6.91%. Besides, the Potency result in experiment [2] was “inactive”. As for `Cc1ccc(N(CC(=O)NCc2ccco2)S(=O)(=O)c2ccccc2)cc1`, in experiment [1], the max response was -6.79%. For the same compound, the Potency in experiment [2] was 12.6 µM (active). For `COc1ccc(-c2ccc(-c3noc(C)n3)c(OC)n2)cc1`, the max response in experiment [1] turned out to be 8.55%. Moreover, the Potency entry in experiment [2] was “inactive”. Turning to `Cc1cc(-n2c(C)cc(C(=O)CSc3nnnn3-c3ccc(Cl)cc3)c2C)no1`, the max response in experiment [1] is 13.5%. Moreover, in experiment [2], the Potency is 3.98 µM (active). On to `CCc1ccccc1NC1=NCC(=O)N1Cc1ccc(OC)cc1`, for which, in experiment [1], the max response was -6.12%. In addition, the Potency in experiment [2] is 12.6 µM (active).

Take `Cc1occc1-c1nnc(SCC(=O)NCc2ccc3c(c2)OCO3)n1CC(C)C`: the max response in experiment [1] came to 9.78%. Besides, the Potency in experiment [2] was 12.6 µM (active).

Turning to `COc1ccc(C2Nc3ccccc3C(=O)N2Cc2ccco2)cc1COc1ccc(NC(C)=O)cc1` (stereo unspecified), in experiment [1], the max response came out at 21.9%. Further, the Potency in experiment [2] is 0.631 µM (active). For `O=C1c2ccccc2C(=O)N1Cc1nc(-c2ccccc2)no1`, the max response in experiment [1] amounted to 21.1%. For the same compound, the Potency result in experiment [2] was “inactive”. Take `C=CCn1c(COc2ccccc2F)nnc1SCC(=O)N1CC(=O)Nc2ccccc21`: the max response in experiment [1] was -6.56%. In addition, the Potency entry in experiment [2] was “inactive”. As for `O=S(=O)(c1ccccc1)N1CCN(C2CCN(Cc3ccccc3)CC2)CC1`, the max response in experiment [1] turned out to be 0.84%. Moreover, the Potency entry in experiment [2] is “inactive”. On to `COc1cc(NC(=O)c2cc(-n3cnnc3)ccc2Cl)cc(OC)c1`, for which the max response in experiment [1] was -1.27%. Moreover, the Potency entry in experiment [2] is “inactive”. As to `Cc1ccccc1NC(=O)CSc1nnc(-c2ccoc2C)n1CCc1ccccc1`, the max response in experiment [1] was found to be 20.3%. In experiment [2], the Potency was 6.31 µM (active). For the compound `Cc1ccc(S(=O)(=O)NC(=O)Nn2c(C)nnc2C)cc1`, the max response in experiment [1] came to 1.93%. Moreover, the Potency entry in experiment [2] is “inactive”.

With `CN1C(=O)C2C=CC1C1C(=O)N(c3ccccc3)C(=O)C21` (stereo unspecified), the max response in experiment [1] came to 2.29%. The Potency result in experiment [2] was “inactive”. Regarding `CC(C)CC(=O)Nc1cccc(-c2cn3ccsc3n2)c1`, in experiment [1], the max response is -8.65%. Also, the Potency result in experiment [2] was “inactive”. Regarding `CN1C(=O)N(C)C2(c3ccccc3)Nn3c(s/c(=C/c4ccco4)c3=O)=NC12c1ccccc1` (stereo unspecified), in experiment [1], the max response was -0.854%. Besides, the Potency entry in experiment [2] is “inactive”. For the compound `COC(=O)C1=C(C)OC(N)=C(C#N)C1c1c(C)nn(-c2ccccc2)c1Cl` (stereo unspecified), the max response in experiment [1] was found to be 6.03%. For the same compound, the Potency in experiment [2] was 7.94 µM (active). As for `Oc1ccccc1-c1cc(C(F)(F)C(F)F)nc(-c2ccccc2)n1`, in experiment [1], the max response was 3.44%. In experiment [2], the Potency is 7.94 µM (active).
